# About 83,000 compounds went through this panel and 20% of them were active in at least one assay; those are over-represented in the sample as a whole.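 Assay: single dose, 48 h. Readout: percent growth (0 = no net growth; negative = cell death). Active: <10.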 Values without a mark were called inactive. Active and inactive are the calls of the source.
# Legend:
# Test in all cases: NCI-60 one-dose screen, 48 h (100 = growth as untreated, 0 = no growth, -100 = all killed)
# Conditions in all cases: 10 µM unless noted
# SK-MEL-2 melanoma = tested on: SK-MEL-2 melanoma
# EKVX NSCLC = tested on: EKVX NSCLC
# SN12C renal = tested on: SN12C renal
# UO-31 renal = tested on: UO-31 renal
# TK-10 renal = tested on: TK-10 renal
# ACHN renal = tested on: ACHN renal
# CAKI-1 renal = tested on: CAKI-1 renal
# A498 renal = tested on: A498 renal
# MOLT-4 leukemia = tested on: MOLT-4 leukemia
# SR leukemia = tested on: SR leukemia
# OVCAR-8 ovarian = tested on: OVCAR-8 ovarian
# OVCAR-5 ovarian = tested on: OVCAR-5 ovarian
# OVCAR-4 ovarian = tested on: OVCAR-4 ovarian
# SK-OV-3 ovarian = tested on: SK-OV-3 ovarian
# IGROV1 ovarian = tested on: IGROV1 ovarian
# OVCAR-3 ovarian = tested on: OVCAR-3 ovarian
# HS 578T breast = tested on: HS 578T breast
# NCI/ADR-RES ovarian = tested on: NCI/ADR-RES ovarian
# RPMI-8226 leukemia = tested on: RPMI-8226 leukemia
# CCRF-CEM leukemia = tested on: CCRF-CEM leukemia
Compound,growth (SK-MEL-2 melanoma),growth (EKVX NSCLC) [%],growth (SN12C renal),growth (UO-31 renal) [%],growth (TK-10 renal) [%],growth (ACHN renal) [%],growth (CAKI-1 renal) [%],growth (A498 renal),growth (MOLT-4 leukemia),growth (SR leukemia),growth (OVCAR-8 ovarian),growth (OVCAR-5 ovarian),growth (OVCAR-4 ovarian) [%],growth (SK-OV-3 ovarian),growth (IGROV1 ovarian),growth (OVCAR-3 ovarian),growth (HS 578T breast),growth (NCI/ADR-RES ovarian),growth (RPMI-8226 leukemia),growth (CCRF-CEM leukemia)
COCCCN1CC(O)=C(c2nc(-c3ccc(C)cc3)cs2)C1=N,113%,97.3,92.9%,80.6,138,111,96.1,93.3%,86.4%,109%,95.2%,97.6%,150,120%,54.4%,112%,102%,106%,–,–
COc1cc(C2C3=C(COC3=O)N(CCO)c3cc4c(cc32)OCO4)cc(OC)c1OC (stereo not drawn),24.7%,35.2,16.8%,45.8,54.4,40.1,50.6,-19.6% (active),–,–,28.4%,27.7%,28.5,-24.2% (active),19.1%,-27.6% (active),-6.37% (active),27.2%,15.2%,–
CCNc1nc2cc(Nc3ccnc4cc(Cl)ccc34)ccc2o1,81.2%,86,79.3%,70.2,81.9,88.2,71.9,47%,–,–,85.3%,71.8%,75.5,84.8%,70.1%,80.9%,84.5%,52.3%,–,76.8%
CCN(c1ccccc1)S(=O)(=O)c1cc([N+](=O)[O-])ccc1Cl,46.2%,88.3,60.7%,53.9,107,79.9,48.1,71.9%,–,–,79.8%,67.4%,25.1,55.3%,54%,–,82%,42.2%,–,52%
Cc1c(C)c([N+](=O)[O-])c(C)c([N+](=O)[O-])c1C,102%,103,102%,105,102,118,99.3,94.3%,–,–,104%,104%,99.5,114%,104%,109%,102%,108%,–,–
CCCCCCCC(=O)OCC/C=C/C1OC1C1OC(=O)/C=C\C=C\C(=O)N(C(C)=O)C(=O)/C=C(/C)CCC2OC2C1OC(=O)NC(C)=O (stereo not drawn),89.8%,83.5,63.2%,69,37.5,29.2,71,90.7%,–,–,85.1%,79.5%,97.2,96%,62.7%,61.2%,87.5%,78.1%,–,–
CCNC(=O)Oc1ccc(/C(=C(\C)c2ccccc2)c2ccc(OCCCN(C)C)cc2)cc1,97.2%,84,81.1%,55.4,84.5,98.1,84.3,–,65.8%,10.2%,86.5%,81.4%,84.4,80.7%,87.5%,85.3%,57%,–,66.6%,82.7%
Cn1ccnc1C(=O)/C=C/c1ccc(CC(=O)NC2CCCCC2)cc1,108%,77.4,61.2%,60.4,94.8,81.3,66.9,–,67.7%,24.8%,62.4%,96.8%,58.6,92.9%,60.4%,27.6%,86.1%,–,20.3%,33.5%
CNC(=O)c1cncc(Cn2nc(C)c(NC(=O)c3ccc(COc4ccc(C(F)(F)F)cc4C)cc3)c2C)c1,48.8%,46.5,69.1%,58.6,61.9,62,60,–,41.7%,25%,55%,98.1%,43.5,76.7%,62.7%,41%,92.7%,–,42.7%,69%
Cc1cc(Cl)nc(N(CCNc2ccnc3cc(Cl)ccc23)Cc2ccccn2)n1,69.5%,61.4,52.6%,43.2,63.3,44.9,56.1,85.8%,–,–,39.3%,74.3%,35,82.9%,57.5%,3.13% (active),87.3%,47.5%,–,7.95% (active)
Cn1ccnc1C(=O)/C=C/c1ccc(CC(=O)Nc2ccc(Cl)cc2)cc1,89.7%,40.6,2.21% (active),23.3,27,49.8,34.7,–,5.64% (active),6.73% (active),-27.7% (active),22.9%,36.9,58.7%,13%,4.49% (active),8.18% (active),–,-7.76% (active),4.18% (active)
COc1cc(NC(=O)CSc2nc3ccc(C)cc3c(=O)n2Cc2ccccc2)cc(OC)c1OC,57.2%,84.9,83.5%,71.4,55.4,38,82.4,14.1%,–,–,41.3%,96.3%,23.9,40%,74.3%,43.8%,44.9%,66.3%,–,94.1%
N#CC(C(=O)/C(=N/NC(=O)c1ccccc1O)C(C#N)c1ccccc1)c1ccccc1 (stereo not drawn),68.6%,76.7,52.5%,29.4,69.7,31,82.5,30.9%,–,–,52.3%,91.2%,58.8,45.9%,37.7%,68.7%,24.1%,44.5%,–,–
N#C/C(=C\c1cccc(C#N)c1)c1ccccc1,112%,90.7,98.9%,93.3,91,106,96,112%,–,–,111%,100%,98.8,105%,107%,105%,106%,101%,–,–
CNC(=O)c1cc(Cn2nc(C)c(NC(=O)Nc3ccc(Cl)c(C(F)(F)F)c3)c2C)ccn1,82.3%,102,98.6%,90.5,103,97.9,93.6,–,90.8%,91.9%,97%,99.7%,87.1,95.2%,109%,109%,97.1%,–,94.9%,92.1%
COc1cc(C2C3=C(COC3=O)N(CCO)c3cc4c(cc32)CCC4)cc(OC)c1OC (stereo not drawn),6.85% (active),29.6,23.9%,31.9,55.3,26.1,28.7,-20.4% (active),–,–,31.5%,8% (active),23.3,-32.1% (active),8.46% (active),-33.4% (active),14.5%,-74.5% (active),17.9%,–
COc1ccc(C(=O)CC#N)cc1,134%,126,94.1%,105,137,108,127,109%,–,–,103%,105%,107,112%,–,–,110%,111%,110%,–

# Reference: PubChem BioAssay (NCI)
